# In PubChem BioAssay AID2314 (National Center for Advancing Translational Sciences (NCATS), 2010):
# Hit rate of the full screen: of about 300,000 compounds, about 37,000 (12%) were called active. The sample holds actives, similar compounds and a random draw of the others, so the mix is not that of the screen. Values without a mark were called inactive. Rule as the data show it: active = max response mostly above about 13% (no sharp cut-off); inactive = mostly below about 14%.
# Test: Cycloheximide Counterscreen for Small Molecule Inhibitors of Shiga Toxin; also: read at 38.3 µM for the half of the compounds with a filed dose; 0% is about no effect
# Details: cell reporter, cycloheximide protein synthesis inhibition counterscreen; stronger effect = higher value
row,Compound,max response
1,CCOc1ccccc1NC(=O)NC1CCCCCCC1,10.6%
2,Cc1cccc(-c2nc3ccc(C(=O)NCCN4CCN(C)CC4)cc3nc2-c2cccc(C)c2)c1,-13.3%
3,COc1ccc(C(=O)Nc2ccc(-n3nncc3C(C)(C)C)cc2)cc1,48% (active)
4,COCCNC(=O)c1ccccc1NS(=O)(=O)c1ccc(C)c([N+](=O)[O-])c1,-2.35%
5,COc1ccc(CNc2cc(C)cc(C)c2)cc1OC,-1.54%
6,CC1(C)C2CCC1(CS(=O)(=O)NCCc1c[nH]c3ccccc13)C(=O)C2 (configuration not stated),-4.31%
7,CCc1ccccc1NC(=O)CSc1nnc([C@@H](NC(=O)OC(C)(C)C)C(C)CC)o1 (some centres not stated),-3.76%
8,CCC(Sc1nncn1C)C(=O)Nc1nnc(-c2ccc(Cl)cc2)s1 (configuration not stated),11.6%
9,CCn1c(SCc2cccc(C(=O)O)c2)nnc1-c1ccc(Cl)cc1,-1.44%
10,Cn1c(=O)c2sccc2n(Cc2ccc(Br)cc2)c1=O,-2.03%
11,CN(C)c1ccc(N/C=C/C(=O)C(F)(F)F)cc1,55.6% (active)
12,COc1ccc(Cc2nnnn2CC(=O)O)cc1,-1.14%
13,COc1cc2c(cc1/C=C1/NC(=O)N(c3ccccc3)C1=O)OCO2,6.72%
14,CC(=O)N1CCN(CC(c2ccccc2)c2ccccc2)CC1,-2.13%
15,COc1cc(CC(=O)N2CCC(n3nccc3NC(=O)C3CC3)CC2)cc(OC)c1OC,-1.39%
16,COc1cccc(OC)c1C(=O)Nc1nnc(C(C)C)s1,-1.98%
17,Cc1ccc(N2C(=O)C3CC3C2=O)cc1 (configuration not stated),-6.06%
18,CCOC(=O)CSc1nnc(-c2ccncc2)o1,1.84%
19,COc1cccc(-c2nnc(NC(=O)c3ccc(S(=O)(=O)N(CC(C)C)CC(C)C)cc3)o2)c1,-5.08%
20,O=C(C1CC(=O)N(c2ccc(Br)cc2)C1)N1CCCC1 (configuration not stated),4.73%
21,O=C(NC(Nc1nc2ccc([N+](=O)[O-])cc2s1)(C(F)(F)F)C(F)(F)F)c1ccccc1,0.792%

row,Compound,max response
1,O=C(Cn1c(-c2cncs2)nc2ccccc21)NC1CCCC1,-2.22%
2,CNC(=S)N1N=C(c2ccccc2)CC1c1ccc(Br)cc1 (configuration not stated),12.1%
3,COc1ccccc1CN1CC(C(=O)NCCc2cn[nH]c2)CCC1=O (configuration not stated),12.3% (active)
4,Cc1cc(N(C)C)nc(Cl)n1,-9.03%
5,CCOC(=O)c1ccc(NNC(C)=O)c([N+](=O)[O-])c1,16.3%
6,Cc1ccc(C)c(CN2CCC(CNC(=O)Nc3ccc(C)c(F)c3)CC2)c1,1.71%
7,Cc1cc2cc(CNC(=O)c3cccs3)ccc2[nH]1,24.1% (active)
8,COC(=O)c1ccc(NC(=S)Nc2cccc(C)n2)cc1,10.2%
9,CNS(=O)(=O)c1ccc(NC(=O)Nc2ccc3c(c2)OCO3)cc1,46.9% (active)
10,CCC(C)c1ccc(NC(=S)NCc2ccccn2)cc1 (configuration not stated),17.3% (active)
11,N#C/C(=C\c1ccc(-c2cccc([N+](=O)[O-])c2)o1)C(=O)NCCN1CCOCC1,2.05%
12,Cc1ccccc1CSc1nnc(CCCCCNC(=O)OC(C)(C)C)o1,-1.71%
13,COCCN1CCN(C(=O)c2cc(COc3ccc(F)cc3Cl)on2)CC1,20.2% (active)
14,COc1ccc(C2CC(c3cccs3)=NN2c2ccccc2)cc1 (configuration not stated),41% (active)
15,O=[N+]([O-])c1ccccc1/C=C/CN1CCC(O)CC1,0.466%
16,CCOC(=O)c1c(C)[nH]c(C)c1S(=O)(=O)NCCCc1ccco1,-2.93%
17,COc1ccccc1-c1nnc(SCC(=O)Nc2ccccc2)o1,11.4% (active)
18,CN(C(=O)CCn1c(=S)oc2ccccc21)C1CCCCC1,3.76%
19,Cc1cc(C(C)(C)C)n2nc(C)c(-c3ccccc3)c2n1,-2.81%
20,CC(=O)Nc1ccc(Nc2c([N+](=O)[O-])cc(S(C)(=O)=O)cc2[N+](=O)[O-])cc1,-3.33%
21,Cn1c(Cc2cccs2)nnc1SCC(=O)Nc1ccccc1,-0.893%

row,Compound,max response
1,COc1ccc(/C(C)=N/Nc2cc(C(F)(F)F)ccc2Cl)c(OC)c1,-5.52%
2,COc1ccc(-c2noc(CCCC(=O)NC3CCCC3)n2)cc1OC,3.35%
3,COc1ccc(CC(=O)NC(C)CCc2ccccc2)cc1 (configuration not stated),-0.862%
4,CCc1c(C)sc(NC(=O)c2cccs2)c1C(N)=O,63.8% (active)
5,C/C(=C\C(=O)c1ccc(Br)cc1)N1CCCCC1,-3.58%
6,COc1ccc(OC)c(C(O)c2nc3ccccc3n2C)c1 (configuration not stated),-2.03%
7,CS(=O)(=O)c1ccc2nc(NC(=O)c3ccc(Cl)nc3)sc2c1,39.4% (active)
8,COc1ccc(NC(=O)CCC(=O)Nc2cc(OC)c(NC(=O)c3ccco3)cc2OC)c(OC)c1,-4.97%
9,O=C1c2ccccc2C(=O)N1CCOc1ccc(F)cc1,34.9% (active)
10,Cc1cc(Cl)c2oc(C(=O)NC(C)c3ccncn3)c(C)c2c1 (configuration not stated),6.71%
11,COc1ccccc1N1CCN(C(=O)c2cc(=O)c3cc(C)ccc3o2)CC1,-2.83%
12,c1ccc(COc2ccccc2CNCc2cccnc2)cc1,2.03%
13,Cc1ccc(NC(=O)CN(C)C(=O)COC(=O)C(C)(C)Oc2ccc(Cl)cc2)cc1,-3.38%
14,COc1cccc(NC(=O)CN(C)C(C)C(=O)Nc2ccc(C#N)cc2)c1 (configuration not stated),11.8%
15,O=C(Cn1cnc2ccccc2c1=O)Nc1cccc(S(=O)(=O)N2CCCCC2)c1,7.05%
16,O=C(Nc1ccc(OCC(=O)N2CCOCC2)cc1)c1cc(F)c(F)cc1Cl,2.51%
17,N#CCSc1nc2ccc(N3CCOCC3)cc2c(=O)n1CCc1ccccc1,10.2%
18,O=C(NCCc1ccccn1)c1ccc(COc2ccccc2)o1,28.1% (active)
19,N#Cc1nc(Cc2cccc3ccccc23)oc1NCc1ccc2c(c1)OCO2,-2.28%
20,Cc1nn(C)cc1S(=O)(=O)N1CCN(c2ccc(F)cc2)CC1,11.1%
